Experimental data from the supplement of paper PMC6555819.

What follows are sequences tested on PPARa:RXRa (NR concentration 270 nM, RXRa partner concentration 90 nM) (assay: PBM binding z-score (relative to random genomic background probes); higher = stronger binding; sequences stand for … in GC…GCGATTGACAGCGTAGAATGAAGG).
In short: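 Scanned fluorescence from custom Agilent 4×180K protein-binding microarrays was regression-normalized. Binding z-scores use random background probes as reference. Ligand-free nuclear receptor dimers were incubated on the arrays for 1 h and detected with antibodies against each partner (one per run).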
For CCTTACGGGACACTGACAGGTTATAGCATTTGGA, the PBM binding z-score was -0.0851. In the case of AGAACGAGGGCAATGAGTTGAGAGCACGGGTGGC, the PBM binding z-score is reported as 1.42. Work on CCTGCTAGGTCAATGGTCGGCTAAAGCAGCTCGC yielded a PBM binding z-score of 2.95. With CCGACTGGGGCTAAGGTTACCATACTCAGTACGA the PBM binding z-score was 2.71. CTTCCAAGGTCAATGCTAGGTCAGTGAAAGCATT showed a PBM binding z-score of 5.14. CATACTGGGCCAAAGGTCATTGATTCCAATGCTC gave a PBM binding z-score of 6.71. Work on AGAACGAGGGCACGCTGAGTTGCTAGCAGAGTAG yielded a PBM binding z-score of 2.05. CCTCGGAGGACCACAGGAGGTCAGAGCTGCCAGA gave a PBM binding z-score of 1.97. AGTCAAAGTTCAGGACGAGGTTACGTAAAGCACG showed a PBM binding z-score of 3.73. Sequence TCTAGTTGGTCACGGACGTCACACACGACGGGTA has a PBM binding z-score of 0.764. Sequence TAGCCTAGGTCATTGCGCCAGTATAGTACGCATC has a PBM binding z-score of 3.48. With TCTTTTAGATCAAGCAGGTTAAGAAAGCCTGAGT the PBM binding z-score was 1.02. With CATACAGGGTCAGCTAGGCCACAGTAGGGACGGC the PBM binding z-score was 4.29. For GCTAGTTGGTCAGTAAAAGGTCACACGCCGGTCG, the PBM binding z-score was 4.52. With ACAGACAAGTGAGTGAAGGTAACTCAGCTGGACG the PBM binding z-score was -0.314. CCTACTGGGCCATTCAGAGGTCTTTGATCATATG showed a PBM binding z-score of 0.481. CCGACTGGGGTAGAAAGGTTACCATACCATCCGG was tested, and the PBM binding z-score was 2.58. CCGACTGGGGCATAAGGTTAGCATAAGCCAGCCC was tested, and the PBM binding z-score was 1.04. CGTCAAAGTTCCACTAAGGTAACGTAAAGCACGC gave a PBM binding z-score of 0.268. With CCGACTGGGGCAGATAGGTTACCATACCATCCGG the PBM binding z-score was 0.179. For CATACAGGGTCAGCTAGGCGAGAGTAGGGACGGC, the PBM binding z-score was 4.19. In the case of GGAACGAGGGCAAGTTGATCGCAGAGTTTGATGG, the PBM binding z-score is reported as 1.6. In the case of ACAGACAGGTGATGAAGCTAACTCAGGCTATCAT, the PBM binding z-score is reported as -0.116. GCATATAGGTAATACAAGGTAAAAGTCCGATTGT gave a PBM binding z-score of 0.669. TCTGGGAGGACACGAAAGGTCAGAGCTCGACATC gave a PBM binding z-score of 3.51. Sequence CCGACTGGGGCAAAGTTACCATAACGCACAGCCA has a PBM binding z-score of 1.6. With AGAATGAGGTTAAGATGAGGGAAACAGAATACAT the PBM binding z-score was 3.52. ATATGTAGATTATCGGGTCATTCAGTTTGCGCAT gave a PBM binding z-score of 2.81. In the case of TCATATTGGTAAAGGTGAAAGTCGAACGATATGA, the PBM binding z-score is reported as 2.58. In the case of TCTCGGAGCACACGAAGGTCAGAGCTTTCCAGAG, the PBM binding z-score is reported as 1.7. For CAAACTAGGTCAAGAGATCAAAGTCCGCTTCCCG, the PBM binding z-score was 5.17. ATCGAAAGGTCGAGGGTGAGTATACCCACCCGAA showed a PBM binding z-score of 4.67. CAGCCTAGGTCAGGGCCAGTATTGGAGGAACGTT gave a PBM binding z-score of 2.03. ATCGAAAGGTCGAAGGTGAGTGTACCCACCCGAA was tested, and the PBM binding z-score was 4.8. Sequence CGAACTAGGTTAAGGACAGTGAATCTCCGCACGC has a PBM binding z-score of 2.14. For TCATATAGGTAATACAGGTGAAAGCCGGCATCTA, the PBM binding z-score was 1.96. CCTGCTAGGTCATCGTCAGCTAATCTACAGTATG was tested, and the PBM binding z-score was 3.5. For TCTTGGAGATCAACAGGAGGTTAAGAAAGATCGA, the PBM binding z-score was 1.44. Work on GCGACTGGGGCAAAGCAGGTTACCATAAGGTTGG yielded a PBM binding z-score of 1.15. TAGCCTAGGTCATGGACCAGTATACCACGCGAAC was tested, and the PBM binding z-score was 4.18.
